# Measured values taken from PubChem BioAssay (NCATS).
# Results filed as inconclusive are left out. Entries that show only a call come without a potency. The source made the active and inactive calls. The call rests on the fitted dose curve; in most records, active means well fitted inhibition curve with a large enough effect; inconclusive means small, poorly fitted or top-dose-only effect; inactive means flat fitted curve, though single readings scatter. Numbered stars: 1 amine (or outer) side, 2 acyl side, 3 side chain; on linkers, the order of the positions; unused ones are H or OH. Square brackets hold non-standard residues; d marks the D form. Peptide text beside a SMILES is read from it. X2 = CC(C)=CCc1cc(C(O)C(N[*:1])C(=O)[*:2])ccc1O
# Biological target: Aldehyde dehydrogenase, mitochondrial (Homo sapiens) (UniProt P05091)
# Test: qHTS for Inhibitors of the Aldehyde Dehydrogenase Family (ALDH2) Primary screen (AID 2061308); further: nearly all actives have a fitted effect of over 55% in size
# Settings: ALDH2 enzyme inhibition qHTS, 1536-well; series mostly up to 56 µM
row,Structure (SMILES),Potency
1,CC/C=C\[C@H](O)[C@H](O)C1=C(C)C(=O)[C@]2(O1)C(=O)N[C@@](OC)(C(=O)c1ccccc1)[C@@H]2O,inactive
2,C[C@@H]1O[C@@H](OC2C(CO)OC(OCC3OC(OC(=O)[C@]45CCC(C)(C)CC4C4=CCC6[C@@]7(C)CC[C@@H](O)[C@](C)(C(=O)O)C7CC[C@@]6(C)[C@]4(C)CC5)C(O)C(O)C3O)C(O)C2O)[C@H](O)[C@H](O)[C@H]1O (some centres not stated),inactive
3,CC1OC(OC2C(C)OC(OC3C(O)C(CO)OC(O[C@H]4CC[C@@]5(C)C(CC[C@]6(C)C5CC=C5C7[C@@H](C)[C@H](C)CC[C@]7(C(=O)O)CC[C@]56C(=O)O)C4(C)C)C3O)C(O)C2O)C(O)C(O)C1O (some centres not stated),inactive
4,CC1(C)CC[C@]2(C(=O)O)CC[C@]3(C)C(=CCC4[C@@]5(C)C(=O)C[C@H](O)[C@@](C)(CO)C5CC[C@]43C)[C@@H]2C1 (some centres not stated),inactive
5,COc1c2c(c(C)c3c1C(=O)OC3)OC1(C)CC(O)C34OC(OC)(CC(OC(C)=O)C3(C)C1C2)OC4(C)C (configuration not stated),inactive
6,Cc1nc2ccc(Oc3ccc(F)cc3)cc2c(=O)n1C[C@H]1CCCN(C(C)C)C1,inactive
7,O=C(O)Cc1cn(C2OCC(O)C(O)C2O[C@@H]2O[C@H](CO)[C@@H](O)[C@H](O)[C@H]2O)c2ccccc12 (some centres not stated),inactive
8,CC1(C)CC[C@]2(C(=O)O)CC[C@]3(C)C(=CCC4[C@@]5(C)C[C@@H](O)[C@H](O)C(C)(C)C5CC[C@]43C)[C@@H]2[C@@H]1O (some centres not stated),inactive
9,CC1(C)CC[C@]2(C(=O)O)CC[C@]3(C)C(=CCC4[C@@]5(C)CC[C@H](O[C@@H]6O[C@H](C(=O)O)[C@@H](O[C@@H]7OC[C@@H](O)[C@H](O)[C@H]7O)[C@H](O)[C@H]6O)C(C)(C)C5CC[C@]43C)C2C1O (some centres not stated),inactive
10,C=C1CC[C@@H]2[C@](C)(CO)[C@H](O)CC[C@@]2(C)[C@@H]1C/C=C1/C(=O)OCC1OC(=O)/C(=C/CO)C(O)C[C@@H]1C(=C)CC[C@@H]2[C@](C)(CO)[C@H](O)CC[C@]21C (some centres not stated),inactive
11,CC1=CC(=O)CC(C)(C)C1CCC(C)O[C@@H]1O[C@H](CO)[C@@H](O)[C@H](O)[C@H]1O (some centres not stated),inactive
12,Cc1cc(Nc2nc(NC(C)c3ncc(F)cn3)ncc2Cl)n[nH]1 (configuration not stated),inactive
13,COC1C(=O)CCC2(CO2)C1(O)C1(C)OC1CC=C(C)C (configuration not stated),inactive
14,C=C(C(=O)O)[C@@H]1CC[C@@]2(C)CCC[C@@](C)(O)[C@@H]2C1,inactive
15,CC(C)(C)OC(=O)N1CCC(OCc2nc(-c3ccncc3)no2)CC1,inactive
16,C=C(C)[C@@H]1CC[C@]2(C(=O)O)CC[C@]3(C)C(CCC4[C@]5(C)C(CC[C@]43C)C(C)(C)[C@@H](O)[C@@H]5C(=O)O)C12 (some centres not stated),inactive
17,C=C1CC2[C@]3(C)C(=C(O)C(=O)[C@@]2(C)[C@]2(C(=O)OC)C(=O)C(C)OC(=O)[C@@]12C)C(C)(C)C(=O)CC3O (some centres not stated),inactive
18,COc1ccc(C2(O)c3ccccc3NC(=O)C2O)cc1 (configuration not stated),inactive
19,CC(C)=CCc1cc(C(O)C2NC(=O)CNC(=O)C(Cc3c[nH]c4ccccc34)NC(=O)C3CCCN3C(=O)CNC(=O)C(C(C)C)NC(=O)CNC2=O)ccc1O (configuration not stated) (cyclo(G[X2]GVGPW); configuration not given here),inactive
20,COC(=O)/C=C/C12COC(C)(C)C1C(O)C(OC(C)=O)C1(C)C2CCC2(C)C(c3ccoc3)OC(=O)C3OC321 (configuration not stated),inactive
21,C[C@@H]1C[C@@H](O)[C@@]23CO[C@]2(CO)C[C@@H](O)CC3[C@@]12CC(c1ccoc1)OC2=O (some centres not stated),inactive
22,Cc1nc(N2CCN(C(=O)c3ccco3)CC2)c2c3c(sc2n1)CCCC3,inactive
23,CC(C)C1=CCC(C)(O)C(OC2OC(CO)C(O)C(O)C2O)C1 (configuration not stated),inactive
24,CC(=O)OC(C)C(C)(O)C(=O)O[C@@H]1CC[C@]2(C)CC(=O)C(=C(C)C)C[C@H]2[C@]1(C)OC(C)=O (some centres not stated),inactive
25,CC(C)C[C@H](CC(=O)NO)C(=O)N[C@@H](Cc1ccc2ccccc2c1)C(=O)N[C@@H](C)C(=O)NCCN,inactive
26,COC(=O)C1=CO[C@@H](O[C@@H]2O[C@H](CO[C@@H]3O[C@H](CO)[C@@H](O)[C@H](O)[C@H]3O)[C@@H](O)[C@H](O)[C@H]2O)[C@@H]2C(CO)=CC[C@H]12,inactive
27,COC(=O)CC[C@@H](C)[C@H]1CC[C@H]2[C@@H]3CC(=O)[C@H]4C[C@H](OC(C)=O)CC[C@]4(C)[C@H]3CC[C@]12C,inactive
